According to PubChem BioAssay AID1566 (Sanford-Burnham Center for Chemical Genomics, 2009):
Screen size: about 290,000 compounds; about 1,800 (0.62%) were called active. Only a selection was taken, and actives are over-represented in it overall. Values without a mark were called inactive. Rule as the data show it: active = inhibition above about 50%; inactive = the rest.

Assay: inhibition of NOD2-driven NF-kB reporter – cell-based, luminescence, uHTS, HEK293 (AID 1566)
Conditions: HEK293 NOD2/NF-kB luciferase reporter, at 4 µM, stronger effect = higher value

Structure (SMILES) | inhibition
CCc1ccc(C(O)(C(C)C)C(CN2CCOCC2)c2ccccc2)cc1 (stereo not given) | 0.6%
CC1CCCN(c2ccc3nc4ccccc4c(=O)n3n2)C1 (stereo not given) | 4.1%
O=C(c1ccc(Br)c([N+](=O)[O-])c1)N1CCN(Cc2ccccc2)CC1 | 10%
COc1ccc(N(C)C(=O)c2cnc(N3CCN(c4ncccn4)CC3)c3ccccc23)cc1 | 14.7%
O=C(CCl)N(c1ccccc1)C1CCS(=O)(=O)C1 (stereo not given) | 1.5%
O=C(COc1ccccc1)Nc1cc(C(F)(F)F)ccc1N1CCCC1 | 24.5%
CN(C)C(=O)C(OC(=O)c1ccc2ccccc2n1)c1ccccc1 (stereo not given) | -9.4%
O=S(=O)(c1ccccc1)N1CCN(c2cc(-c3ccccc3)nc3ncnn23)CC1 | 43.4%
CCc1oc2ccccc2c1C(=O)c1cc(Br)c(O)c(Br)c1 | 51.8% (active)
Nc1ccc(Oc2cc(N)cc(Oc3ccccc3)c2)cc1 | -93.4%
O=c1[nH]c(C2CCCN(S(=O)(=O)c3ccccc3)C2)nc2c1nnn2Cc1ccc2c(c1)OCCO2 (stereo not given) | 21.7%
CCCCCCc1cc2cc(C(N)=O)c(=N)oc2cc1O | 1.5%
O=C(c1ccc(Cl)cc1)N1CCCCC(Sc2nnc(-c3ccc4c(c3)OCO4)o2)C1=O (stereo not given) | 29.1%
COc1ccc(S(=O)(=O)N/N=C\c2ccc3c(c2)OCO3)c(OC)c1 | 51.2% (active)
COc1cc2cc(Br)cc(Br)c2nc1C | 5.9%
FC(F)(F)c1cc(-c2ccccc2)nc2ncnn12 | -1.1%
COc1ccccc1C(CC(=O)Nc1ccc(Cl)cc1)c1ccc(OC(C)C)cc1 (stereo not given) | 2.5%
CN1CCN(C(=O)/C=C/c2c(F)cccc2Cl)CC1 | 9.9%
O=C(/C=C/c1cccc(Cl)c1)NCc1ccccc1 | 9.9%
CC[n+]1c(/C=C/c2ccc(N(C)C)cc2)ccc2ccccc21 | 17.2%

Structure (SMILES) | inhibition
COc1ccc(NC(C)=O)cc1NC(=O)c1ccc2ccccc2c1 | -14.6%
CCOc1ccc(OCc2ccc(C(=O)N/N=C(\C)c3ccccn3)cc2)cc1 | 76.9% (active)
Cc1cccc(NC(=O)N2CCC(C(=O)c3ccc(F)cc3)CC2)c1 | -7.7%
CCSc1nc(-c2ccccc2)c(C#N)c(=O)[nH]1 | 20%
CC(C)(C)OC(=O)N1CCC(c2cc(=O)n3[nH]c(-c4ccc(Cl)cc4)cc3n2)CC1 | 8%
COc1ccccc1-c1nc(C#N)c(N2CCN(c3ccccc3)CC2)o1 | -1.7%
C=CCOC(=O)C1=C(C)NC(C)=C(C(=O)OCC=C)C1/C=C/c1ccccc1 | -0.8%
COCCn1c(C)cc(C2=NNC(=Nc3ccc(Cl)cc3Cl)SC2)c1C | 8.7%
Cc1ccc(NC(=S)N(C)C)cc1C | -14.4%
O=C(NC(Cc1ccc2c(c1)OCO2)C(=O)NC(Cc1ccccc1)C(=O)O)c1ccccc1 (stereo not given) | 0%
O=C(NCCN1CCOCC1)c1ccc(Cl)c(Cl)c1 | -11.3%
COc1ccc(CC(=O)Nc2ccc3c(c2)CCC3)cc1 | 13.2%
N#Cc1c(NCCN)nc(-c2ccccc2)c2c1CCCC2 | 10.4%
CCCc1ccc(-c2cc(C(=O)Nc3ccc([N+](=O)[O-])cn3)c3ccccc3n2)cc1 | -29.8%
COc1ccc(CCNC(=O)Nc2cccc([N+](=O)[O-])c2)cc1OC | 4.7%
COc1ccc(NC(=O)C23CC4CC(C2)CC(n2cnc(Br)n2)(C4)C3)cc1OC | -17.8%
COc1cccc(/C=N/Nc2ccc(S(=O)(=O)O)cc2)c1O | 15.4%
C#CC(=O)N(c1ccc(OC)c(OC)c1)C(C(=O)NC1CCCC1)c1cccs1 (stereo not given) | -0.2%
CC(NCCS(=O)(=O)c1ccc(Cl)cc1)c1cccc(Cl)c1 (stereo not given) | 54.1% (active)
O=C(Nc1ccncc1)Nc1cccc(C(F)(F)F)c1 | 18%

Structure (SMILES) | inhibition
O=C(CC(Nc1ccc(Cl)cc1)C(=O)O)c1ccccc1 (stereo not given) | 20.4%
Cc1c(NC(=O)c2ccccc2)cccc1[N+](=O)[O-] | 21.3%
O=C(Nc1c(-c2ccccc2)nc2ccccn12)c1ccccc1 | 3.9%
Cc1sc(NC(=O)CCC(=O)O)c(C(N)=O)c1-c1ccccc1 | -3.9%
CC1(CC(=O)N/N=C/c2ccc(-c3ccc(C(=O)O)cc3)o2)OCCO1 | 17.9%
COc1ccc(C)cc1NS(=O)(=O)c1ccc(-c2cnc(C3CC3)o2)cc1 | 27.1%
COCCSc1nnc(NC(=O)C2CC(=O)N(CCc3ccc(F)cc3)C2)s1 (stereo not given) | 16.7%
CCCNC(=O)CCCN1C(=O)c2ccccc2Sc2ncccc21 | 7.1%
COc1cccc(-c2nc3c(c(SCC(=O)N4CCOCC4)n2)Cc2c(CO)cnc(C)c2O3)c1 | 52.5% (active)
CCOC(=O)C1CCN(C(=O)COC(=O)c2ccc(Br)o2)CC1 | 20.2%
CCn1cc(S(=O)(=O)Nc2cc(C(=O)OC)ccc2C)cn1 | 8.3%
COc1cc(C(=O)Nc2scc(-c3ccc(C)cc3)c2C(=O)O)cc(OC)c1OC | 42.9%
COc1ccccc1NC(=O)c1cc2n(n1)C(C(F)(F)F)CC(c1ccc3c(c1)OCO3)N2 (stereo not given) | 35.9%
Cc1ccc(NC(=S)N2CCC(NC(=O)c3ccc(C)cc3)CC2)cc1 | -13.6%
CCOC(=O)c1c(NC(=O)CSc2n[nH]c(-c3ccco3)n2)sc(C)c1C | 11.6%
COc1ccc(OC)c(S(=O)(=O)Nc2ccc(OCC(=O)O)cc2)c1 | 3.3%
COc1ccc(CN2CCN(Cc3ccc4cc(F)ccc4n3)CC2CCO)c(C)c1C (stereo not given) | -1.2%
COc1ccc(C)cc1Nc1n[n+](-c2ccccc2)c(-c2ccc(N(C)C)cc2)s1 | 8.3%
COc1ccc(Cl)c(OC)c1C(=O)NC(=O)Nc1nc(C)nc(C)n1 | 3.1%
CCn1cc(/C=C(\NC(=O)c2ccc(OC)cc2)C(=O)N2CCOCC2)c2ccccc21 | 11.3%
